Laboratory results from PubChem BioAssay AID651791 (National Center for Advancing Translational Sciences (NCATS), 2012).
Records with an inconclusive call do not appear. Calls of active or inactive are those of the source. Calls follow the shape of the dose curve; as a rule, active = well fitted inhibition curve with a large enough effect; inconclusive = small, poorly fitted or top-dose-only effect; inactive = no such curve, though single readings can be large or run the other way.

Assay: InCell qHTS Assay for Inhibitors of the mTORC1 Signaling Pathway in MEF (Tsc2-/-, p53-/-) Cells: Hit Validation;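 also: phospho-S6 Ser235/236 signal normalized to propidium iodide cell count per well; nearly all actives have a fitted effect of over 75% in size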
Conditions: phospho-rpS6 immunofluorescence, 24 h; activity change, negative = inhibition: at 38.3 µM (top of the series)
Potency is read from the fitted curve at half-maximal effect.

`CCNS(=O)(=O)c1ccc(NC(=O)CSc2nc(-c3ccco3)cc(C(F)(F)F)n2)cc1` showed an activity change, negative = inhibition of -13.9%.
`Cc1cccn2c(Nc3ccccc3)c(-c3cccs3)nc12` showed an activity change, negative = inhibition of -100%.
For `CCCCN(CC)CCNC(=O)C1CCN(c2nnc(C)c3c(C)n(-c4ccc(C)cc4)nc23)CC1`, the activity change, negative = inhibition was -100%.
With `COc1ccccc1C(=O)Nc1ccc(-c2cc(C(F)(F)F)nn2-c2ccccc2)cc1` the activity change, negative = inhibition was -100%.
Work on `CCOc1ccccc1NC(=O)CN1C(=O)C(=O)c2ccccc21` yielded an activity change, negative = inhibition of -100%.
Work on `Cc1oc2ccc(O)c(CN3CCCC(C)C3)c2c1C(=O)Nc1ccccc1` (configuration not stated) yielded an activity change, negative = inhibition of -29.6%.
With `CS(=O)(=O)c1ncc(Cl)c(C(=O)N(Cc2ccc(Cl)cc2)Cc2ccco2)n1` the Potency was 3.29 µM (active).
With `Cc1ccc(-c2nc3sccn3c2Nc2ccc(C)c(C)c2)cc1` the activity change, negative = inhibition was -100%.
With `CCOC(=O)N1CCN(Cc2nc3cc(NC(=O)c4cccc(C)c4)ccc3n2C(C)C)CC1` the activity change, negative = inhibition was -100%.
For `Cc1ccc(-c2noc(CCC(=O)N(C)c3ccccc3F)n2)cc1`, the activity change, negative = inhibition was -100%.
With `COc1ccc(OC)c(NC(=O)c2nc(S(=O)(=O)Cc3ccc(F)cc3)ncc2Cl)c1` the Potency was 2.61 µM (active).
`C#CC(C)(CC)NC(=O)Cn1nnc(-c2ccc(OCc3c(F)cccc3Cl)cc2)n1` (configuration not stated) showed an activity change, negative = inhibition of -100%.
`CCCS(=O)(=O)c1c(S(=O)(=O)CCC)c2cc(C(C)(C)C)ccn2c1C(=O)c1ccc(OC)c(OC)c1` gave an activity change, negative = inhibition of -100%.
In the case of `CCOc1ccc(S(=O)(=O)N(C(=O)c2ccncc2)c2ccc3oc(C)c(C(=O)OC)c3c2)cc1`, the activity change, negative = inhibition is reported as -100%.
In the case of `Cc1cccc(N2CCN(C(=O)c3ccc(CS(=O)c4cccc(Cl)c4)o3)CC2)c1C` (configuration not stated), the activity change, negative = inhibition is reported as -17.3%.
Compound `Cc1cccc(NC(=O)Cn2cc(C(=O)c3ccco3)c3ccccc32)c1C` has an activity change, negative = inhibition of -100%.
For `CCc1ccc(NC(=O)Cn2c(=O)n(-c3ccc(OC)cc3)c(=O)c3ccc(C(=O)NCc4ccc(C)cc4)cc32)cc1`, the Potency was 13.1 µM (active).
With `CCc1cnc2c(c1SCC(=O)NCc1ccc(F)cc1)c(=O)n(C)c(=O)n2C` the activity change, negative = inhibition was -100%.
Compound `O=C(CC1(O)C(=O)N(CCc2ccccc2)c2ccc(Br)cc21)c1ccccc1O` (configuration not stated) has an activity change, negative = inhibition of 1.72%.
Compound `CCOC(=O)c1c(C)[nH]c(CCC(=O)Nc2cc(C)ccc2OC)c1C` has an activity change, negative = inhibition of -100%.
`Cc1cc(Cl)ccc1NC(=O)CN1C(=O)C(=O)c2ccccc21` showed an activity change, negative = inhibition of -16%.
With `COc1ccc(S(=O)(=O)N(CCc2ccccc2)CC(=O)Nc2cccc(OC)c2)cc1` the activity change, negative = inhibition was -100%.
`Cc1cc(C)c(-c2n[nH]c3c2C(c2ccccc2F)N(Cc2ccco2)C3=O)c(O)c1` (configuration not stated) gave an activity change, negative = inhibition of -100%.
`CCN(C(=O)C(NS(=O)(=O)c1ccc(Br)s1)c1ccccc1)c1ccc(C)c(C)c1` (configuration not stated) showed an activity change, negative = inhibition of -15.2%.
Compound `Cc1ccccc1NC(=O)c1c(NC(=O)C(F)(F)F)sc2c1CCCCC2` has an activity change, negative = inhibition of -100%.
With `CN(C)c1ccc(Nc2nc3ccccc3n3nnnc23)cc1` the activity change, negative = inhibition was -0.0295%.
Compound `Cc1ccc(C)c(N2CCN(CCCNC(=O)C3COc4ccccc4C3)CC2)c1` (configuration not stated) has an activity change, negative = inhibition of -100%.
With `Oc1ccc(NCc2ccccc2OCc2ccc(Cl)cc2)cc1` the activity change, negative = inhibition was -100%.
With `CCOC(=O)c1cnc2c(ccc3ccccc32)c1Nc1ccc(OC)cc1OC` the activity change, negative = inhibition was -100%.
With `COc1ccccc1CNC(=O)CCCn1c(=O)c2cccn2c2ccccc21` the activity change, negative = inhibition was -100%.
`COc1ccc(-c2nc(CCNC(=O)c3c(F)cccc3Cl)cs2)cc1` showed an activity change, negative = inhibition of -100%.
With `CCCc1oc2ccc(NS(=O)(=O)c3ccc(OCC)cc3)cc2c1C(=O)OCC` the activity change, negative = inhibition was -100%.
Compound `CCN1CCN(c2ccc(NS(=O)(=O)c3c(C)nc4sccn4c3=O)cc2Cl)CC1` has an activity change, negative = inhibition of -100%.
Work on `Cn1nc(-c2ccc(OCC(=O)Nc3ccccc3)cc2)c2ccccc2c1=O` yielded an activity change, negative = inhibition of -100%.
`CCCCN(C)C(=O)CSc1c2c(nc3ccc(Cl)cc13)CCCC2` showed an activity change, negative = inhibition of -100%.
For `CCS(=O)(=O)c1ncc(Cl)c(C(=O)N2CCN(c3ccc(OC)cc3)CC2)n1`, the Potency was 4.65 µM (active).
With `Cc1ccc(NC(=O)CSc2nc(=O)cc(N)n2CCc2ccccc2)cc1` the activity change, negative = inhibition was -100%.
